“And” between values parts separate entries of the source, which are not always exact repeats. Identical values can stand only once. Out of some 5,500 compounds screened, about 2,000 (36%) were called active. Inconclusive results (about 18%) are left out. No stated cut-off is given here; in the data, active means normalized growth mostly below about 0.91 (no sharp cut-off); inconclusive means no clear call, values can overlap the other calls; inactive means mostly above about 0.92. The list shows a part of the results.
Test: chemical genetic growth profiling, strain panel (AID 1159580);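 further: tested at 20 µM; growth read once vehicle control cultures reached saturation at 30 °C; 1 = growth at the plate median or of vehicle wells; lower values mean less growth of the strain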
Details: S. cerevisiae deletion strains, growth OD

Measured: normalized growth

CC(=O)[C@@]1(O)CCC2C3C[C@H](C)C4=CC(=O)C=CC4(C)[C@@]3(F)[C@@H](O)C[C@@]21C (stereo partly drawn)
inactive: locus YAL013W, strain DEP1, hits give low values 0.995 | locus YAL021C, strain ccr4, hits give low values 0.965 | locus YAL026C, strain drs2, hits give low values 0.966 | locus YAL030W, strain snc1, hits give low values 0.961 | locus YBL061C, strain skt5, hits give low values 0.976 | locus YBR009C, strain hhf1, hits give low values 0.931 | locus YBR021W, strain FUR4, hits give low values 0.99 | locus YBR023C, strain chs3, hits give low values 0.969 | locus YBR171W, strain sec66, hits give low values 0.973 | locus YBR229C, strain ROT2, hits give low values 1.01 | locus YBR231C, strain swc5, hits give low values 0.975 | locus YBR279W, strain paf1, hits give low values 0.98 | locus YCL011C, strain gbp2, hits give low values 0.964 | locus YCL016C, strain dcc1, hits give low values 0.963 | locus YCL029C, strain bik1, hits give low values 0.997 | locus YCL069W, strain vba3, hits give low values 0.979 | locus YCR088W, strain abp1, hits give low values 0.973 | locus YDL005C, strain med2, hits give low values 0.962 | locus YDL035C, strain GPR1, hits give low values 0.986 | locus YDL040C, strain nat1, hits give low values 0.983 | locus YDL074C, strain BRE1, hits give low values 0.981 | locus YDL101C, strain DUN1, hits give low values 1.02 | locus YDL134C, strain PPH21, hits give low values 0.99 | locus YDL185W, strain tfp1, hits give low values 1.03 | locus YDL192W, strain arf1, hits give low values 1.01 | locus YDR001C, strain nth1, hits give low values 0.977 | locus YDR069C, strain doa4, hits give low values 0.969 | locus YDR101C, strain arx1, hits give low values 0.971 | locus YDR137W, strain rgp1, hits give low values 0.975 | locus YDR150W, strain NUM1, hits give low values 0.991 | locus YDR159W, strain sac3, hits give low values 0.929 | locus YDR162C, strain NBP2, hits give low values 0.984 | locus YDR195W, strain ref2 0.98 | locus YDR297W, strain sur2, hits give low values 0.975 | locus YDR318W, strain mcm21, hits give low values 1.01 | locus YDR334W, strain swr1, hits give low values 0.976 | locus YDR335W, strain msn5, hits give low values 0.965 | locus YDR388W, hits give low values 1.01 | locus YDR392W, strain spt3, hits give low values 0.936 | locus YDR502C, strain sam2, hits give low values 1.01 | locus YEL003W, strain gim4, hits give low values 0.971 | locus YEL037C, strain rad23, hits give low values 0.975 | locus YEL061C, strain CIN8 (second series), hits give low values 0.962 | locus YEL061C, strain CIN8, hits give low values 0.989 | locus YER015W, strain faa2, hits give low values 0.977 | locus YER016W, strain bim1, hits give low values 0.933 | locus YER110C, hits give low values 1.02 | locus YER111C, strain swi4, hits give low values 0.969 | locus YER155C, strain BEM2 (second series), hits give low values 1.03 | locus YER155C, strain BEM2, hits give low values 1.01 | locus YER167W, strain BCK2, hits give low values 0.988 | locus YFR010W, strain ubp6, hits give low values 0.953 | locus YGL078C, strain dbp3, hits give low values 1 | locus YGL086W, strain mad1, hits give low values 0.985 | locus YGL167C, strain pmr1, hits give low values 0.977 | locus YGL173C, strain kem1, hits give low values 0.976 | locus YGL227W, strain vid30, hits give low values 0.988 | locus YGL240W, strain doc1, hits give low values 0.955 | locus YGL248W, strain PDE1, hits give low values 1.01 | locus YGL253W, strain hxk2, hits give low values 0.961 | locus YGR078C, strain PAC10, hits give low values 1 | locus YGR135W, strain pre9, hits give low values 1.05 | locus YGR252W, strain gcn5, hits give low values 1.08 | locus YHR013C, strain ard1, hits give low values 0.905 | locus YHR027C, strain rpn1, hits give low values 0.971 | locus YHR030C, strain SLT2, hits give low values 0.979 and 0.988 | locus YHR079C, strain IRE1 (second series), hits give low values 1.01 | locus YHR079C, strain IRE1, hits give low values 0.971 | locus YHR094C, strain hxt1, hits give low values 1.01 | locus YHR129C, strain ARP1, hits give low values 1.01 | locus YHR142W, strain chs7, hits give low values 0.96 | locus YHR200W, strain rpn10, hits give low values 1.01 | locus YIL066C, strain RNR3, hits give low values 0.996 | locus YIL073C, strain SPO22, hits give low values 1.02 | locus YIL125W, strain kgd1, hits give low values 1 | locus YIR030C, strain dcg1, hits give low values 1 | locus YJL092W, strain hpr5, hits give low values 0.983 | locus YJL095W, strain BCK1 (second series), hits give low values 0.985 | locus YJL095W, strain BCK1, hits give low values 1.02 and 0.999 | locus YJL115W, strain asf1, hits give low values 0.954 | locus YJL129C, strain trk1, hits give low values 0.968 | locus YJL134W, strain LCB3, hits give low values 1.01 | locus YJL154C, strain vps35, hits give low values 0.984 | locus YJL164C, strain tpk1, hits give low values 0.937 | locus YJL166W, strain qcr8, hits give low values 0.979 | locus YJL168C, strain set2, hits give low values 1 | locus YJL187C, strain SWE1 (second series), hits give low values 1.02 | locus YJR043C, strain POL32, hits give low values 0.99
